Measurements taken from ChEMBL document CHEMBL4513216, “Probing the Open Global Health Chemical Diversity Library for Multistage-Active Starting Points for Next-Generation Antimalarials” (ACS Infect Dis, 2020).
About 8,600 (12%) of roughly 69,000 compounds showed an effect of 50% or more. This excerpt belongs to a sample that is enriched for strong results.

These compounds were tested on Plasmodium berghei (assay: Screen against P. berghei liver stage (PbLuc), transformed with Luciferase, at 10uM). Details: tested at 10 uM.
Type: functional, HepG2

| Structure (SMILES) | INHIBITION [%] |
| --- | --- |
| COCCCSc1ccc(NCc2cscn2)cc1 | 26.9 |
| Cc1cnc(CN2CCN(c3ccc4nncn4n3)C(C)C2)cn1 (stereo unspecified) | 23.7 |
| Cc1cnn(CC2CN(Cc3nnc(-c4ccccc4)o3)CCO2)c1 (stereo unspecified) | -13.3 |
| O=C(NCc1cc(-c2ccccc2)no1)NC1CCCCNC1=O (stereo unspecified) | -24.8 |
| Cc1ncsc1CN1CC[C@H](O)[C@@H](n2cnc3c(N)ncnc32)CC1 | 50.1 |
| Cc1cc(N2CCN(C(=O)c3cc(Cl)c[nH]3)CC2)nc(C)n1 | 5.76 |
| Cc1ccc2c(c1)CCC2NC(=O)N1CCC(C(N)=O)CC1 (stereo unspecified) | 10.1 |
| Cc1noc(C)c1CNC(=O)N(C1CC1)C(C)c1ccco1 (stereo unspecified) | 79.1 |
| COCC1CC2(CCN(c3cccc(C)n3)CC2)CN1c1ncccn1 (stereo unspecified) | 46.6 |
| Cc1ccc(N2CCN(C3CCc4ccccc4C3)CC2)nn1 (stereo unspecified) | 53.9 |
| C[C@H]1CN(C(=O)c2cscn2)C[C@@]12CCN(c1ccsc1)C2=O | 47.4 |
| Cc1cccc(OCCNC(=O)CN2CCCC2Cn2cncn2)c1 (stereo unspecified) | 12.7 |
| CC(C)OCc1cccc(NC(=O)N(C)Cc2ncnn2C)c1 | 45.8 |
| COc1c(CNC2(c3noc(C)n3)CCC2)c(C(C)C)nn1C | -113 |
| CN(CC1CCCCC1)C(=O)c1ccc(-n2ncc(C#N)c2N)cc1 | 52.7 |
| COCC1c2c(cnn2CC2CC2)CCN1Cc1ccc(C)o1 (stereo unspecified) | -52.7 |
| COc1cc(NCC(c2ccccn2)N2CCOCC2)ncn1 (stereo unspecified) | 6.26 |
| NC(=O)CSCC(=O)NC1(c2cccc(Br)c2)CC1 | 8.99 |
| Cc1nc[nH]c1-c1nccn1CCN1CCCC1=O | -4.95 |
| O=C(CCc1cccnc1)N1CCC2(CCN(CC3CCCC3)C2)C1 (stereo unspecified) | -7.2 |
| CC1CN(C)CCN1C(=O)c1cnc2onc(CC(C)(C)C)c2c1 (stereo unspecified) | 53.9 |
| CCOc1cc(C)nc(N2CCN(C(=O)c3csnn3)CC2)n1 | 33.8 |

| Structure (SMILES) | INHIBITION [%] |
| --- | --- |
| CNCc1ccc([C@@H]2CN(C)C[C@H]2C(N)=O)cc1 | 49.5 |
| CC(C)CNC(=O)[C@H]1CCS(=O)(=O)[C@@H]2CN(Cc3cccc(Cl)c3)C[C@H]12 | 36.8 |
| O=C(O)Cn1nc(C2CC2)c2c(-c3ccco3)ccnc21 | 22 |
| CCc1ncc(C(=O)N2CCCN(C3CCCC3)CC2)cn1 | 43.6 |
| COCCNc1nnc(S(=O)(=O)CCC(C)(C)C#N)s1 | 52.1 |
| COCCc1noc(CN(C)c2nc(C)cc(C)n2)n1 | 47.6 |
| CCn1cnnc1C1CCN(C(=O)c2cccc(OC)c2OC)CC1 | 22.3 |
| CCC(C(=O)NCCc1coc(-c2ccc(C)cc2)n1)N(C)C (stereo unspecified) | 10.5 |
| COC(=O)Cn1c(C)cc(=O)n2nc(-c3cccs3)nc12 | 29.2 |
| CS(=O)(=O)N1CCC(CNC(=O)c2cnccn2)CC1 | 43.8 |
| Cc1nc(CN2CCc3nc(NC(C)C)nc(C)c3C2)cs1 | 46.7 |
| O=C(c1cnccn1)N1CCCC2(CCN(Cc3ccc(F)cc3)C2)C1 (stereo unspecified) | 8.03 |
| CCOc1ccccc1C(C(=O)O)N(C)Cc1nc(C)c[nH]1 (stereo unspecified) | 21.1 |
| Cc1cc(CN2CCN(c3ccc4nncn4n3)C(C)C2)no1 (stereo unspecified) | 59 |
| CN(C)CC(=O)N1CC2(CCN(Cc3ccccc3)C2)C1 | -2.35 |
| COc1ccc(OCC2CCCN(Cc3ccncc3)C2)cc1 (stereo unspecified) | 46.3 |
| CC(C)c1nnc2n1CC(CNCc1ccsc1)CC2 (stereo unspecified) | 5.85 |
| CCc1ccccc1NCc1nc2[nH]c(C)c(C)c(=O)n2n1 | 52.5 |
| FC(F)(F)CCc1ccnc(NCc2csc(N3CCOCC3)n2)n1 | 69 |
| CS(=O)(=O)N1CCC(C(=O)NC(Cc2ccsc2)c2ccccn2)CC1 (stereo unspecified) | 40.9 |
| COCCN(Cc1ccccc1)C(=O)c1csc(-c2nnc[nH]2)n1 | 24.7 |
| CC(C(=O)N1CCCC1)N1CCN(c2ncc(Cl)cn2)CC1 (stereo unspecified) | 13.8 |

| Structure (SMILES) | INHIBITION [%] |
| --- | --- |
| CCCc1nc(CN(CC)C(=O)c2ccc3[nH]cnc3c2)no1 | 30.1 |
| Cc1nc(C)n(CC2CN(Cc3cccs3)Cc3nccn3C2)n1 (stereo unspecified) | 47.4 |
| CC(C)(NS(C)(=O)=O)c1nc(-c2ccncc2)no1 | 22 |
| N[C@@H]1c2ccccc2C2(CCN(C(=O)c3cncc(Cl)c3)CC2)[C@H]1O | 8.5 |
| CC(CCn1cccn1)Nc1ccc(-c2nccn2C)nn1 (stereo unspecified) | 48.5 |
| CCc1cc(NCc2ccc(-n3cncn3)c(C)c2)n(C)n1 | 79.5 |
| CN1CCc2[nH]nc(C(=O)N3CCC4(CN(C)C(=O)O4)C3)c2C1 (stereo unspecified) | 48.9 |
| N#Cc1cc(S(N)(=O)=O)ccc1N1CCc2c(Cl)cccc2C1 | 9.52 |
| CCc1cc(O)nc(C2CCCN2C(=O)c2cc(C)no2)n1 (stereo unspecified) | 26.9 |
| Cn1ccnc1C(=O)N[C@@H]1CN(CC2CCOCC2)[C@@H]2CCCO[C@@H]21 | 63.8 |
| COc1ncccc1C(=O)N1CC(c2nc(-c3ccccn3)no2)C1 | 33.5 |
| O=S(=O)(c1cccnc1)N1C[C@H]2CC[C@@H](C1)N(Cc1ccccn1)C2 | 31.7 |
| COCCn1cncc1CN1CCCC(C)(c2ccccc2)C1 (stereo unspecified) | 30.1 |
| Cc1ccc(CN2Cc3nnn(C)c3C(COCC3CC3)C2)o1 (stereo unspecified) | -14.7 |
| Cc1ccc(NC2CCN(C(=O)CCCn3ccnc3C)CC2)nn1 | 8.64 |
| O=C(c1ccc(F)cc1)N1CCN2C[C@H](OCc3ccccn3)C[C@H]2C1 | -1.71 |
| Cc1nn(C)c2nc(N(CCOc3ccccc3)CC3CCCO3)sc12 (stereo unspecified) | 85.9 |
| COc1ccc(CNC(=O)NCC(=O)NC2CC2)c(C(F)(F)F)c1 | 26.6 |
| CCCc1cc(CNC2CCN(c3cc(C)nc(N)n3)CC2)on1 | 71.1 |
| CC(C)N(C)Cc1nnc2n1CCN(Cc1ccncc1)CC2 | 1.28 |
| CCCN(CC(F)F)C(=O)CCc1c(C)nc2cc(O)nn2c1C | 4.1 |
| COc1ccc(NC(=O)CCN2CC=C(c3cnn(C)c3)CC2)cc1Cl | -37.2 |
